# Screening data from PubChem.
# An excerpt weighted towards active compounds, which were near 1.6% of everything screened.
# KCNQ2 pot: enhances the rat KCNQ2 potassium channel. O88943. CHO-K1 KCNQ2, FluxOR thallium flux fluorescence; stronger effect = higher value. B-score at 10 µM. hit rate 0.54% among 310,000;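 active = fluorescence ratio B-score at least 3 SD of library B-scores, with initial fluorescence B-score within 3 of them, cut at about 5.3 in these data; same plate scores as AID 2156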;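 also: B-score of peak minus minimum over baseline fluorescence ratio after K+ and Tl+ stimulus; positive B-score means potentiation of KCNQ2 with more thallium influx and brighter signal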
# Target sequence (O88943 whole entry, looked up): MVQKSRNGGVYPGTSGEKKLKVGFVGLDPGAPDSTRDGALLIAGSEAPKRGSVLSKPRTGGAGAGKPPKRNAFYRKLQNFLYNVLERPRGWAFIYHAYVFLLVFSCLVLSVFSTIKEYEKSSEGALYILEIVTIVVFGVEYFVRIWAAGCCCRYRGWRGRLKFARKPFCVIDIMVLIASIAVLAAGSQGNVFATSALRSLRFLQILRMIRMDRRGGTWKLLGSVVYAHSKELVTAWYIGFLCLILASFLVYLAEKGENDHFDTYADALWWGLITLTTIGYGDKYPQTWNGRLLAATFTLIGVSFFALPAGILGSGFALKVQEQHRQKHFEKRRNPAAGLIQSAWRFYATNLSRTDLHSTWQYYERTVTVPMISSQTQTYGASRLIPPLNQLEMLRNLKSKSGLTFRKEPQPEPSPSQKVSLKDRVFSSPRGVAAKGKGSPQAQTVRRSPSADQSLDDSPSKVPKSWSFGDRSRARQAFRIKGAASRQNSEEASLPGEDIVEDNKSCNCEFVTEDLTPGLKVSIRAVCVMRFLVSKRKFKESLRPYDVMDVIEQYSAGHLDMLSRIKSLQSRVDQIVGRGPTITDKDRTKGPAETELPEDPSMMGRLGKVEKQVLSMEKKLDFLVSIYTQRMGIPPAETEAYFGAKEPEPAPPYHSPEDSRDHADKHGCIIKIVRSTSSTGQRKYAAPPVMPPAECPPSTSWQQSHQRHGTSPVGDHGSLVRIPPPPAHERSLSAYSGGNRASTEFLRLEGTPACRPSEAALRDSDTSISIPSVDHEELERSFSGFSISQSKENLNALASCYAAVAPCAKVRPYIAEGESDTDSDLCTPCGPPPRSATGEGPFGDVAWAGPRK
# KCNQ2 inh: KCNQ2 (rat) channel inhibition; O88943; CHO-K1 KCNQ2, FluxOR thallium flux, 20 min; stronger effect = lower value; B-score at 10 µM; hit rate 1.1% among 310,000; AID 2156;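 active = fluorescence ratio B-score at most minus 3 library SDs, with starting brightness B-score within 2 library SDs, cut at about -5.5 in these data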
# Active calls of the source: *; i = inactive; / = no result shown.
SMILES,KCNQ2 pot,KCNQ2 inh
CC(=O)N1c2ccccc2C(C)(c2ccccc2)CC1(C)C (centres undefined),/,i
CN(C(=O)COC(=O)c1ccc([N+](=O)[O-])cc1N)c1ccccc1,/,i
Cc1c(C(=O)NCCSCc2cccc(C(F)(F)F)c2)cnn1-c1ccc(Cl)cc1,/,i
CC(C)(C)C(=O)Nc1c2c(nn1-c1ccc(F)cc1)CSC2,0.03,i
O=C(Nc1cccc(Cl)c1)Nc1c[nH]c(=O)[nH]c1=O,/,i
O=[N+]([O-])c1ccc(Nc2ccccc2)c2nonc12,0.04,i
CC(CC(=O)Nc1ccc2c(c1)OCCO2)c1ccccc1 (centres undefined),1.7,i
N#Cc1ccccc1N=C1CCCN1Cc1ccccc1,/,i
COc1ccc(NC(=O)/C(Cl)=C(/Cl)S(=O)(=O)Cc2ccc(C)cc2)cn1,5.4*,i
COc1ccc(CNC(=O)C2=CC(c3ccc(C)cc3)=NS(=O)(=O)N2C)cc1,1.5,i
CCN1CCCC1CNC(=O)Cn1nc(C)n2nc(-c3ccccc3)cc2c1=O (centres undefined),/,i
Cc1[nH]c(=O)[nH]c(=O)c1S(=O)(=O)N1CCCC(C(=O)NCCC2=CCCCC2)C1 (centres undefined),/,i
Cn1ccnc1Sc1nc(Nc2cccc(Cl)c2)nc(N2CCOCC2)n1,-6.2,-6.2*
CC(=O)c1cccc(OCC(O)CNCCc2ccc(Cl)cc2)c1 (centres undefined),0.27,i
CC(C)CN(C(=O)CCC(=O)OCC(=O)N(C)c1ccccc1)c1c(N)n(CC(C)C)c(=O)[nH]c1=O,0.16,i
O=C1c2cccc3cccc(c23)C(=O)N1CCN1CCN(CC(O)COCc2ccc(Cl)cc2)CC1 (centres undefined),-5.7,-5.7*
Cc1cc2cc(C(c3nnnn3C3CCCC3)N(Cc3cccnc3)Cc3ccco3)c(=O)[nH]c2cc1C (centres undefined),-6,-6*
CCc1ccc(-c2cc(C(=O)N/N=C/c3ccco3)[nH]n2)cc1,1.3,i
C=CCc1cccc(/C=N/NC(=O)CNc2cccc3ccccc23)c1O,0.98,i
Cc1ccccc1-n1nc2c(c1NC(=O)c1ccc(Br)o1)CSC2,-5.9,-5.9*
Cc1nn(C(C)(C)C)c(OC(=O)c2ccc(Br)o2)c1Sc1ccccc1,/,i
CCN(CC)P(=O)(Nc1ccccc1Br)c1ccc(N(C)C)cc1NC(=O)c1ccco1 (centres undefined),0.45,i
Cc1cc(C(=O)COC(=O)COc2ccc(C#N)cc2)c(C)n1C1CC1,/,i
CCN(CC)S(=O)(=O)c1cc(NC(=O)c2ccc(-n3cncn3)c([N+](=O)[O-])c2)ccc1C,/,i
Cc1cc(-c2nnc(CCC(=O)NCc3ccc(OC(F)(F)F)cc3)o2)no1,0.06,i
SMILES,KCNQ2 pot,KCNQ2 inh
Cc1c[nH]c2cccc(OCC(CNC(C)(C)C)OC(=O)c3ccccc3)c12 (centres undefined),/,i
CC1CCC(C(C)C)C(OC(=O)COC(=O)c2ccc(N)cc2)C1 (centres undefined),/,i
Cc1nc2c(c(=O)n1CCC1=CCCCC1)c1nc3ccccc3nc1n2/N=C/c1ccccc1,-5.7,-5.7*
Cn1c(NCc2c(O)ccc3ccccc23)nc2ccccc21,/,i
CCN(CC)CCOc1ccc(Br)cc1,/,i
O=C(NCCCOc1cccc(CN2CCCCC2)c1)c1ccc(Cl)c(Cl)c1,/,i
Cc1cccc(N2CCN(C(=O)N3CCCCC3)CC2)c1C,/,i
Cc1cc(C(=O)OC(C(=O)Nc2cccc(C(F)(F)F)c2)c2ccccc2)c(C)o1 (centres undefined),-5.8,-5.8*
O=Cc1ccnc(-c2ccc(OC(=O)c3ccco3)cc2)n1,0.85,i
Cn1c(=O)c([N+](=O)[O-])c(Cl)c2ccccc21,-6.2,-6.2*
CC(C)Cn1c(=O)c(CCC(=O)Nc2ccc(N3CCOCC3)cc2)nc2cc(Cl)ccc21,/,i
CCNC(=S)Nc1scc(-c2ccccc2)c1C(=O)OCC,12*,i
CC(C)(C)NC(=O)CN(Cc1ccc2c(c1)OCO2)C(=O)CNS(=O)(=O)c1ccccc1,/,i
c1ccc(CCc2nn3c(C4COc5ccccc5O4)nnc3s2)cc1 (centres undefined),-6.1,-6.1*
O=C1NC(=S)S/C1=C\c1coc2ccccc2c1=O,1.7,i
COc1cccc(-c2c[nH]c(=O)[nH]c2=O)c1,/,i
O=C(CSC1=NS(=O)(=O)c2ccccc21)Nc1ccccc1,-6.4,-6.4*
COc1ccc(-c2nnc(Nc3nc4c(OC)cccc4s3)o2)cc1,5.5*,i
O=C(O)CCC(=O)N1CCN(c2cccc(Cl)c2)CC1,0.8,i
COc1ccc(C=O)cc1COc1ccc([N+](=O)[O-])c(C)c1,-6.8,-6.8*
CC(C)Oc1ccc(CNC(=O)CCC(=O)N2CC(C)Sc3ccccc32)cc1 (centres undefined),/,i
O=C(Nc1cccc(Cl)c1N1CCCC1)c1ccc(Br)o1,-7.9,-7.9*
Cc1cc(C)c(S(=O)(=O)N2CCN(C(=O)C(C)Cn3cncn3)CC2)c(C)c1 (centres undefined),0.26,i
CC(C)CCNc1nc(N)c([N+](=O)[O-])c(N2CCCCCC2)n1,/,i
COc1cccc(CNc2ccc(C)c(Cl)c2)c1,0.05,i
SMILES,KCNQ2 pot,KCNQ2 inh
O=C(CN1CCCCCC1)Nc1ccc(Oc2ccccc2)cc1,9*,i
COC(=O)c1ccccc1NC(=O)c1ccc(COc2cc(C)cc(C)c2)o1,-6.4,-6.4*
Cc1cccnc1NC(=O)CSc1ncnc2sc(C)c(C)c12,/,i
CCOC(=O)c1cc(-c2ccco2)nc2c1c(C)nn2-c1ccccc1,-6,-6*
CC(C(=O)Nc1ccccc1)C(=O)Nc1ccccc1,0.59,i
O=C(CC12CC3CC(CC(C3)C1)C2)N/N=C/c1ccc([N+](=O)[O-])o1,16*,i
COc1cccc([C@@H]2Oc3ccc(OC)cc3C(=O)[C@H]2OC(=O)N[C@H](C)C2CCCCC2)c1,-6.8,-6.8*
Cn1c(CN2CCN(c3ccc(Cl)cc3)CC2)nc2ccccc21,0.08,i
CCC(=O)N(CCC1(c2ccccc2OC)CCOC(C(C)C)C1)Cc1ccco1 (centres undefined),-5.8,-5.8*
CCOC(=O)C1CCN(C(=O)c2ccc3c(=O)n4nc(Nc5cc(C)ccc5C)sc4nc3c2)CC1,-5.8,-5.8*
O=C(C1CCN(S(=O)(=O)c2cc(Cl)ccc2Cl)CC1)N1CCCC1,0.66,i
CCOC(=O)CSc1[nH]c2cc(OC)ccc2c1[N+](=O)[O-],0.03,i
CCOC(=O)CC(NC(=O)C1c2ccccc2Oc2ccccc21)c1ccccc1Cl (centres undefined),/,i
COC(=O)c1sc2nc(CN3CCN(c4cccc(C(F)(F)F)c4)CC3)[nH]c(=O)c2c1C,/,i
CC1=NN(C(=O)c2nn(C)cc2Br)C(O)(C(F)(F)F)C1 (centres undefined),/,i
COc1cccc(CNCc2ccc(OC)c3ccccc23)c1OC,2.1,i
O=C(/C=C/c1ccccc1Cl)Nc1ccc(-c2nnc3n2CCCCC3)cc1,0.82,i
